Results filed as inconclusive are left out. Where a call stands in place of a potency, no number is given. The source made the active and inactive calls. Unless noted, calls come from the whole dose curve; as a rule, active = well fitted curve in the direction sought with a large enough effect; inconclusive = small, poorly fitted or top-dose-only effect, or another doubt; inactive = no such curve, though single readings can be large; an effect the other way counts as inactive or inconclusive.
Experiments:
[1] = qHTS drug screen for cell cycle checkpoint inhibitors in PARPi-resistant BRCA-mutant ovarian cancer cell lines. (AID 1963452; calls by dose curve); conditions: PEO1/OlaR viability, CellTiter-Glo luminescence, 96 h, stronger effect = lower value
Summary of the method: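 PEO1, PEO4 and PEO1/OlaR ovarian cancer cells, 600 per well, exposed 96 h at 37C to a dilution series. Viability read by CellTiter-Glo luminescence, normalized to DMSO and empty wells; activity summarized as Z-AUC.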

[2] = Primary redox qHTS assay for identification of artifact compounds. (AID 1845223); conditions: Amplex Red/HRP redox cycling with DTT, fluorescence; series mostly up to 53.8 µM
Summary of the method: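 Amplex Red (25 uM) and HRP (250 mU/mL) in HBSS, with compounds for 15 min, then 250 uM DTT for 30 min, room temperature, dark. Fluorescence 525/598 nm read; normalized to DMSO and 10 uM DA3003; Hill fit.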

[3] = qHTS profiling for inhibitors of Plasmodium falciparum proliferation (AID 504749); note: nearly all actives have a fitted effect of over 60% in size; note: potency is the fitted concentration of half-maximal effect; conditions: P. falciparum in erythrocytes, SYBR Green DNA, 72 h
Summary of the method: (§1)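 Infected RBCs, 0.3% parasitemia/2.5% Hct final; cpd 72 h, 37 C, 5% CO2; lysis buffer with saponin/triton/SYBR Green I, o/n RT dark; FI 485/535; norm. to artemisinin (0.29 uM) and DMSO.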

[4] = tested on: 3D7; test: as above; conditions: P. falciparum in erythrocytes, SYBR Green DNA, 72 h; series mostly up to 28.7 µM
Summary of the method: as §1

[5] = tested on: 7G8; test: as above; conditions: P. falciparum in erythrocytes, SYBR Green DNA, 72 h; series mostly up to 28.7 µM
Summary of the method: as §1

[6] = tested on: AA1029; test: as above; conditions: P. falciparum in erythrocytes, SYBR Green DNA, 72 h; series mostly up to 28.7 µM
Summary of the method: as §1

[7] = tested on: AS120; test: as above; conditions: P. falciparum in erythrocytes, SYBR Green DNA, 72 h; series mostly up to 28.7 µM
Summary of the method: as §1

[8] = tested on: ATS189; test: as above; conditions: P. falciparum in erythrocytes, SYBR Green DNA, 72 h; series mostly up to 28.7 µM
Summary of the method: as §1

[9] = at 28.7 µM (top of the series), parasite line A
[10] = at 28.7 µM (top of the series), parasite line B

Q: With CCOc1ccccc1-n1c(C(C)N2CCN(C(=O)COc3ccc(Cl)cc3)CC2)nc2ccccc2c1=O (stereo not drawn) as the compound, how does the Z-AUC [1] read?
A: 0.23 (inactive)

Q: What about the Z-AUC ([1]; measured here: PEO1 parental Z-AUC) of the same compound?
A: 0.347

Q: What about the Z-AUC ([1]; measured here: PEO4 Z-AUC) of the same compound?
A: -0.0275

Q: With CN1CCC[C@@H]1Cc1c[nH]c2ccc(Nc3ncccc3[N+](=O)[O-])cc12 as the compound, how does the outcome [2] read?
A: inactive

Q: For CCC1(c2ccccc2)C(=O)NC(=O)N(C)C1=O (stereo not drawn), which activity, negative = inhibition [3, 9] is on record?
A: 3.95% (inactive)

Q: And the activity, negative = inhibition [3, 10]?
A: 7.56% (inactive)

Q: What about the Potency [4] of the same compound?
A: inactive

Q: What about the Potency [5] of the same compound?
A: 8.91 µM (active)

Q: What about the Potency [6] of the same compound?
A: inactive

Q: What about the Potency [7] of the same compound?
A: inactive

Q: Which outcome [2] does the source give for OCCCCC#Cc1cncc(OC[C@@H]2CCN2)c1 here?
A: inactive

Q: Which activity, negative = inhibition [3, 9] does the source give for Cc1sc2ccccc2c1CC1=NCCN1 here?
A: 5.82% (inactive)

Q: What about the activity, negative = inhibition [3, 10] of the same compound?
A: -2.48% (inactive)

Q: What about the Potency [4] of the same compound?
A: inactive

Q: And the Potency [5]?
A: 10 µM (active)

Q: And the Potency [6]?
A: inactive

Q: And the Potency [7]?
A: inactive

Q: What about the Potency [8] of the same compound?
A: inactive

Q: What does the source list for NCC(O)c1cccc(O)c1 (stereo not drawn)?
A: activity, negative = inhibition [3, 9]: 5.65% (inactive); activity, negative = inhibition [3, 10]: 12% (inactive); Potency [4]: inactive; Potency [5]: inactive; Potency [6]: inactive; Potency [7]: inactive; Potency [8]: inactive

Q: For O=CC=O, which activity, negative = inhibition [3, 9] is on record?
A: 6.37% (inactive)

Q: And the activity, negative = inhibition [3, 10]?
A: 0.163% (inactive)

Q: What about the Potency [4] of the same compound?
A: inactive

Q: What about the Potency [5] of the same compound?
A: inactive

Q: And the Potency [6]?
A: inactive

Q: And the Potency [7]?
A: inactive

Q: What about the Potency [8] of the same compound?
A: inactive

Q: What does the source list for CCC(N)Cc1c[nH]c2ccccc12 (stereo not drawn)?
A: activity, negative = inhibition [3, 9]: -18.9% (inactive); activity, negative = inhibition [3, 10]: 9.32% (inactive); Potency [4]: inactive; Potency [5]: inactive; Potency [6]: inactive; Potency [7]: inactive; Potency [8]: inactive

Q: With C[C@]12CCC(=O)C[C@@H]1CC[C@@H]1[C@@H]2CC[C@]2(C)[C@@H](O)CC[C@@H]12 as the compound, how does the activity, negative = inhibition [3, 9] read?
A: -12.4% (inactive)

Q: And the activity, negative = inhibition [3, 10]?
A: 4.65% (inactive)

Q: And the Potency [4]?
A: inactive

Q: And the Potency [5]?
A: inactive

Q: What about the Potency [6] of the same compound?
A: inactive

Q: And the Potency [7]?
A: inactive

Q: And the Potency [8]?
A: inactive

Q: With CCOc1ccc2c3c1O[C@H]1[C@@H](O)C=C[C@H]4[C@@H](C2)N(C)CC[C@@]341 as the compound, how does the activity, negative = inhibition [3, 9] read?
A: 0.925% (inactive)

Q: And the activity, negative = inhibition [3, 10]?
A: -4.11% (inactive)

Q: What about the Potency [4] of the same compound?
A: inactive

Q: And the Potency [5]?
A: inactive

Q: What about the Potency [6] of the same compound?
A: inactive

Q: And the Potency [7]?
A: inactive

Q: What about the Potency [8] of the same compound?
A: inactive

Q: Which activity, negative = inhibition [3, 9] does the source give for O[C@H]1[C@H]2[C@H](O)CCCN2C[C@H]1O here?
A: 9.76% (inactive)

Q: And the activity, negative = inhibition [3, 10]?
A: 2.41% (inactive)

Q: And the Potency [4]?
A: inactive

Q: What about the Potency [5] of the same compound?
A: inactive

Q: What about the Potency [6] of the same compound?
A: inactive

Q: What about the Potency [7] of the same compound?
A: inactive

Q: What about the Potency [8] of the same compound?
A: inactive

Q: Which results are given for O=C1CC[C@@]2(O)C3Cc4ccc(O)c5c4C2(CCN3CC2CC2)[C@H]1O5 (stereo partly drawn)?
A: activity, negative = inhibition [3, 9]: 9.65% (inactive); activity, negative = inhibition [3, 10]: 8.16% (inactive); Potency [4]: inactive; Potency [5]: inactive; Potency [6]: inactive; Potency [7]: inactive; Potency [8]: inactive

Q: Which activity, negative = inhibition [3, 9] does the source give for O=P(O)(O)C(Cl)(Cl)P(=O)(O)O here?
A: 6.37% (inactive)

Q: What about the activity, negative = inhibition [3, 10] of the same compound?
A: 14% (inactive)

Q: What about the Potency [4] of the same compound?
A: inactive

Q: And the Potency [5]?
A: inactive

Q: What about the Potency [6] of the same compound?
A: inactive

Q: And the Potency [7]?
A: inactive

Q: And the Potency [8]?
A: inactive

Q: For O=S(=O)(O)c1cc(O)ccc1O, which activity, negative = inhibition ([3]; at 12.8 µM (top of the series), parasite line A) is on record?
A: 3.73% (inactive)

Q: What about the activity, negative = inhibition ([3]; at 12.8 µM (top of the series), parasite line B) of the same compound?
A: -1.7% (inactive)

Q: What about the Potency [4] of the same compound?
A: inactive

Q: What about the Potency [5] of the same compound?
A: inactive

Q: And the Potency [6]?
A: inactive

Q: And the Potency [7]?
A: inactive

Q: What about the Potency [8] of the same compound?
A: inactive

Q: Which results are given for COc1ccc2c(c1OC)C(=O)OC2C1c2cc3c(cc2CCN1C)OCO3 (stereo not drawn)?
A: activity, negative = inhibition [3, 9]: 9.94% (inactive); activity, negative = inhibition [3, 10]: 3.46% (inactive); Potency [4]: inactive; Potency [5]: inactive; Potency [6]: inactive; Potency [7]: inactive; Potency [8]: inactive

Q: With CC(N)Cc1ccc(O)cc1 (stereo not drawn) as the compound, how does the activity, negative = inhibition [3, 9] read?
A: -0.875% (inactive)

Q: And the activity, negative = inhibition [3, 10]?
A: 1.76% (inactive)

Q: What about the Potency [4] of the same compound?
A: inactive

Q: And the Potency [5]?
A: inactive

Q: What about the Potency [6] of the same compound?
A: inactive

Q: And the Potency [7]?
A: inactive

Q: And the Potency [8]?
A: inactive

Q: For CCON=O, which activity, negative = inhibition [3, 9] is on record?
A: -4.19% (inactive)

Q: And the activity, negative = inhibition [3, 10]?
A: 0.895% (inactive)

Q: What about the Potency [4] of the same compound?
A: inactive

Q: And the Potency [5]?
A: inactive

Q: And the Potency [6]?
A: inactive

Q: And the Potency [7]?
A: inactive

Q: And the Potency [8]?
A: inactive

Q: Which activity, negative = inhibition [3, 9] does the source give for CC(C)CCON=O here?
A: -1.57% (inactive)

Q: And the activity, negative = inhibition [3, 10]?
A: -11.8% (inactive)

Q: And the Potency [4]?
A: inactive

Q: What about the Potency [5] of the same compound?
A: inactive

Q: And the Potency [6]?
A: inactive

Q: What about the Potency [7] of the same compound?
A: inactive

Q: What about the Potency [8] of the same compound?
A: inactive

Q: With CN1c2ccccc2C(NCCCCCCC(=O)O)c2ccc(Cl)cc2S1(=O)=O (stereo not drawn) as the compound, how does the activity, negative = inhibition [3, 9] read?
A: 2.2% (inactive)

Q: And the activity, negative = inhibition [3, 10]?
A: -5.71% (inactive)

Q: And the Potency [4]?
A: inactive

Q: And the Potency [5]?
A: inactive

Q: And the Potency [6]?
A: inactive

Q: And the Potency [7]?
A: inactive

Q: And the Potency [8]?
A: inactive

Q: Which activity, negative = inhibition [3, 9] does the source give for S=C=S here?
A: 2.86% (inactive)

Q: What about the activity, negative = inhibition [3, 10] of the same compound?
A: 20.2% (inactive)

Q: What about the Potency [4] of the same compound?
A: inactive

Q: And the Potency [5]?
A: inactive

Q: What about the Potency [6] of the same compound?
A: inactive

Q: What about the Potency [7] of the same compound?
A: inactive

Q: And the Potency [8]?
A: inactive

Q: Which results are given for O=C(CCl)c1ccc(Oc2ccc(C(=O)CCl)cc2)cc1?
A: activity, negative = inhibition [3, 9]: 5.66% (inactive); activity, negative = inhibition [3, 10]: 2.87% (inactive); Potency [4]: inactive; Potency [5]: inactive; Potency [6]: inactive; Potency [7]: inactive; Potency [8]: inactive

Q: With O=C(OCCN1CCCCC1)C(O)(c1ccccc1)c1ccccc1 as the compound, how does the activity, negative = inhibition [3, 9] read?
A: 8.26% (inactive)

Q: What about the activity, negative = inhibition [3, 10] of the same compound?
A: -1.95% (inactive)

Q: And the Potency [4]?
A: inactive

Q: And the Potency [5]?
A: inactive

Q: What about the Potency [6] of the same compound?
A: inactive

Q: And the Potency [7]?
A: inactive

Q: And the Potency [8]?
A: inactive

Q: With CCC1C(C)=NN=C(c2ccc(OC)c(OC)c2)c2cc(OC)c(OC)cc21 (stereo not drawn) as the compound, how does the activity, negative = inhibition [3, 9] read?
A: 12.9% (inactive)

Q: What about the activity, negative = inhibition [3, 10] of the same compound?
A: 13.3% (inactive)

Q: And the Potency [4]?
A: inactive

Q: What about the Potency [5] of the same compound?
A: 14.1 µM (active)

Q: And the Potency [6]?
A: inactive

Q: And the Potency [7]?
A: inactive

Q: And the Potency [8]?
A: inactive

Q: With CC(C)Nc1ccc(Nc2ccccc2)cc1 as the compound, how does the Potency ([3]; parasite line A) read?
A: 3.16 µM (active)

Q: And the Potency ([3]; parasite line B)?
A: 5.01 µM (active)

Q: And the Potency [4]?
A: 6.31 µM (active)

Q: What about the Potency [5] of the same compound?
A: 8.91 µM (active)

Q: And the Potency [6]?
A: 7.08 µM (active)

Q: And the Potency [7]?
A: 11.2 µM (active)

Q: What about the Potency [8] of the same compound?
A: 5.62 µM (active)

Q: For CC(Cc1ccccc1)NC=O (stereo not drawn), which activity, negative = inhibition [3, 9] is on record?
A: 1.78% (inactive)

Q: And the activity, negative = inhibition [3, 10]?
A: 3.72% (inactive)

Q: And the Potency [4]?
A: inactive

Q: What about the Potency [5] of the same compound?
A: inactive

Q: And the Potency [6]?
A: inactive

Q: And the Potency [7]?
A: inactive

Q: And the Potency [8]?
A: inactive
